The values below come from ChEMBL document CHEMBL4513146, “CO-ADD screening of Karazin Kharkiv National University (Ukraine) compounds”.

Structures are written as SMILES. Entries with a potency or affinity are not part of this list.

For the assay, the system named is Klebsiella pneumoniae. The conditions noted are these: Concentration 32 ug.mL-1;; ASSAY_TEST Inhibition of Bacterial Growth; detection method Absorption (OD600); MEDIA CAMHB; plate type 384well; NBS; CORNING #3640; time 18 hr.
On to `COc1cccc(Oc2nccn3c(=O)n(CC(=O)Nc4ccc5c(c4)OCCO5)nc23)c1`, for which the Inhibition is 1.41%.

Regarding `CCc1nnc2c(SCC(=O)Nc3cccc(OC)c3)nc3ccccc3n12`, the Inhibition amounted to 3.16%.

Regarding `CCCCOc1ccc(-c2cc3c4nnc(SCC(=O)Nc5ccc(OC)cc5)n4ccn3n2)cc1`, the Inhibition was determined as 6.75%.

Take `O=S(=O)(c1ccc2nncn2c1)N(Cc1cc(F)cc(F)c1)c1ccc2c(c1)OCO2`: the Inhibition is recorded as 11.56%.

Consider `O=C(Cn1nc2ccc(SCc3ccc(Cl)cc3)nn2c1=O)Nc1ccc2c(c1)CCC2`, for which the Inhibition turned out to be 12.2%.

Consider `CCOc1ccc(-n2ccn3c(SC(C)C(=O)Nc4ccc(OC)cc4)nnc3c2=O)cc1` (stereo not given), for which the Inhibition was determined as 5.17%.

As to `Cc1cc2nn(CC(=O)Nc3ccc(F)cc3Cl)c(=O)n2c(Nc2ccc(F)cc2)n1`, the Inhibition amounted to 8.79%.

For `CCc1ccccc1NC(=O)Cn1nc2c(Sc3ccc(C)cc3C)nccn2c1=O`, the Inhibition is given as 5.69%.

Regarding `Cc1cc(C)c(NC(=O)Cn2nc3n(C)c(=O)c4c(c(-c5ccccc5)cn4C)n3c2=O)c(C)c1`, the Inhibition came out at 4.68%.

For `Cc1ccc(C)c(CN(c2ccc(F)c(F)c2)S(=O)(=O)c2cccn3cnnc23)c1`, the Inhibition is -0.76%.

On to `CC(C)c1nnc2c(=O)n(CC(=O)Nc3ccccc3)c3ccccc3n12`, for which the Inhibition is 14.31%.

Take `COc1ccc(-c2cc3c4nn(CC(=O)Nc5ccc(OC)c(Cl)c5)c(=O)n4ccn3n2)cc1`: the Inhibition was -0.45%.

On to `O=C(Cn1nc2ccc(Sc3cccc(F)c3)nn2c1=O)NCc1ccc(C(F)(F)F)cc1`, for which the Inhibition was determined as 8.35%.

For the compound `CC(C)Cn1c(=O)c2sccc2n2c(=O)n(Cc3ccccc3Cl)nc12`, the Inhibition worked out at 3.91%.

Take `Cc1ccc(NC(=O)Cn2nc3c4cc(-c5ccc(Cl)cc5)nn4ccn3c2=O)cc1F`: the Inhibition is given as 4.91%.

Take `CCc1nnc2c(SCC(=O)Nc3c(C)cc(C)cc3C)nc3ccccc3n12`: the Inhibition was 8.2%.

For the compound `C=Cc1ccc(CN(c2ccc(Cl)cc2)S(=O)(=O)c2cccn3c(C)nnc23)cc1`, the Inhibition was determined as 7.52%.

Turning to `O=C(Cn1nc2nc(Nc3ccc(F)cc3)ccn2c1=O)N1CCCC1`, the Inhibition was 10.98%.

For `COc1ccccc1N1CCN(C(=O)Cn2nc3ccc(-c4ccccc4)nn3c2=O)CC1`, the Inhibition worked out at 2.09%.

Take `COc1ccc(NC(=O)Cn2nc3ccc(-c4ccc(Cl)cc4)nn3c2=O)cc1OC`: the Inhibition was determined as 8.45%.

Regarding `CC(C)CCn1c(=O)c2sccc2n2c(=O)n(CC(=O)NC(C)C)nc12`, the Inhibition stood at 5.25%.

Consider `Cc1ccccc1CN(c1ccc(Cl)cc1)S(=O)(=O)c1cccn2c(C)nnc12`, for which the Inhibition turned out to be 11.42%.

As for `CC(C)c1ccc(NC(=O)Cn2nc3c(N4CCCC4)nccn3c2=O)cc1`, the Inhibition was 11.79%.

As for `Cc1ccc(-c2ccc3nn(Cc4nc(-c5ccc(OC(F)(F)F)cc5)no4)c(=O)n3n2)cc1`, the Inhibition was -0.72%.

Consider `COc1cccc(Oc2nccn3c(=O)n(CC(=O)Nc4ccccc4C(F)(F)F)nc23)c1`, for which the Inhibition was 12.08%.

Take `Cc1ccc(N(Cc2ccc(F)cc2)S(=O)(=O)c2ccc3nnc(C)n3c2)cc1`: the Inhibition was found to be 5.71%.

With `CCOC(=O)C1CCCN(C(=O)Cn2nc3n(CC(C)C)c(=O)c4sccc4n3c2=O)C1` (stereo not given), the Inhibition stood at 8.18%.

`CCOC(=O)c1ccccc1NC(=O)Cn1nc2c(Oc3cccc(OC)c3)nccn2c1=O`: the Inhibition is given as 5.46%.

With `Cc1nnc2ccc(S(=O)(=O)N(Cc3ccccc3F)c3ccc(F)cc3)cn12`, the Inhibition amounted to 5.62%.

With `CCOc1ccc(NC(=O)Cn2nc3c4cc(-c5ccc(C)c(C)c5)nn4ccn3c2=O)cc1`, the Inhibition worked out at 8.27%.

Take `Cc1nnc2c(SCC(=O)Nc3ccc(C#N)cc3)nc3ccccc3n12`: the Inhibition is listed as 5.06%.

Turning to `CC(C)c1ccc(Oc2nc3ccccc3n3c(=O)n(CC(=O)Nc4ccc5c(c4)OCO5)nc23)cc1`, the Inhibition is recorded as 7.45%.

`Cc1nnc2c(=O)n(CC(=O)Nc3ccccc3F)c3ccccc3n12`: the Inhibition worked out at 0.65%.

As to `CCOC(=O)c1ccccc1NC(=O)Cn1nc2c3cc(-c4ccc(Cl)cc4)nn3ccn2c1=O`, the Inhibition was 14.78%.

As for `O=c1c2nn(Cc3c(F)cccc3Cl)c(=O)n2ccn1-c1ccccc1`, the Inhibition was 15.43%.

`CCCCn1c(=O)c2sccc2n2c(=O)n(CC(=O)N3CCC(Cc4ccccc4)CC3)nc12`: the Inhibition was 0.07%.

`COc1cccc(-n2ccn3c(SCC(=O)c4c(C)[nH]c5ccccc45)nnc3c2=O)c1`: the Inhibition is on record as 9.67%.

`COc1ccc(CCn2c(=O)c3sccc3n3c(=O)n(CC(=O)c4ccccc4)nc23)cc1OC`: the Inhibition was 16.06%.

As for `Cc1cc(C)cc(Nc2nc(C)cc3nn(CC(=O)Nc4ccc(F)cc4F)c(=O)n23)c1`, the Inhibition stood at 15.5%.

With `COc1ccc(-c2cc3c4nnc(SCC(=O)Nc5ccc(C)cc5Cl)n4ccn3n2)cc1`, the Inhibition was 11.06%.
